# Measured values from PubChem BioAssay (Tox21).
# Values without a mark were called inactive. Records with an inconclusive call do not appear. Where a call stands in place of a potency, no number is given. Active and inactive are the calls of the source. Unless noted, the call rests on the fitted dose curve; in most records, active means well fitted curve in the direction sought with a large enough effect in the repeat runs; inconclusive means weak or mixed curves; inactive means no such curve, though single readings can be large; an effect the other way counts as inactive or inconclusive.
# Assays:
# [1] = qHTS assay to identify small molecule agonists of H2AX (AID 1224845; active means well fitted activation curve with a large enough effect in the signal ratio in the repeat runs, not every such curve was filed as active; the % refers to the signal ratio)
# Procedure, shortened: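 Wild-type CHO-K1 cells, plated overnight, exposed 3hr at 37C to 15 concentrations (0.76% DMSO final). Lysed, then HTRF anti-pH2AX (S139) cryptate and anti-H2AX-d2 antibodies, 24 hr room temperature; 665/620 nm emission read.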
# [2] = qHTS assay to identify small molecule agonists of H2AX - cell viability counter screen (AID 1224847; calls by dose curve; further: nearly all actives have a fitted effect of over 30% in size; further: potency means the concentration at half of the fitted maximal effect; on activity change, negative = cytotoxicity: top concentration of the series differs between compounds)
# Procedure, shortened: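 Wild-type CHO-K1 cells (10% FBS medium) were plated overnight at 37C, exposed to compounds at 15 concentrations for 3 hr at 37C (0.76% DMSO final), and viability was read as CellTiter-Glo luminescence after 30 min at room temperature.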
# [3] = qHTS assay to identify small molecule antagonists of the estrogen related receptor (ERR) signaling pathway from Tox21 library (AID 1224848); further: nearly all actives have a fitted effect of over 50% in size; further: potency means the concentration at half of the fitted maximal effect
# Procedure, shortened: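 Compounds dissolved in DMSO are pin-transferred onto ERR reporter cells (2,000 per well) that have settled for 6 h at 37 C. Plates then incubate 18 h at 37 C before ONE-Glo luciferase reagent and a luminescence read 30 min later.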
# [4] = qHTS assay to identify small molecule agonists of the estrogen related receptor (ERR) signaling pathway from Tox21 library (AID 1224849; calls by dose curve; further: nearly all actives have a fitted effect of over 15% in size); conditions: ERR reporter cell line, ONE-Glo luciferase, 18 h; at 92.4 µM (top of the series) unless noted
# Procedure, shortened: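 Cells carrying the ERR reporter were plated and allowed to settle for 6 h, exposed to library compounds for 18 h at 37 C, then lysed with ONE-Glo and luminescence measured.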
# [5] = qHTS RealTime-Glo MT Cell Viability Assay in HEK293 cells - 32 hour (AID 1224868); further: nearly all actives have a fitted effect of over 50% in size; further: potency means the concentration at half of the fitted maximal effect; on activity change, negative = cytotoxic: top concentration of the series differs between compounds
# Procedure, shortened: (§1)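 HEK293 cells were seeded at 600 cells/well together with NanoLuc luciferase and cell-permeant prosubstrate, preincubated 5 h at 37 C/5% CO2, then given compound in DMSO by pintool. Luminescence from viable-cell prosubstrate reduction was read repeatedly over 40 h.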
# [6] = A CellTox Green Cytotoxicity Assay to monitor cytotoxicity in HEK293 cells - 0 hour (AID 1224869); further: nearly all actives have a fitted effect of over 50% in size
# Procedure, shortened: (§2)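 Cells (HEK293, 600/well) and dye reagent are dispensed together. After 5 h at 37 C, 23 nL compound is pinned in. Plates stay at 37 C for 40 h with fluorescence read at 0h, 8h, 16h, 24h, 32h and 40h.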
# [7] = qHTS RealTime-Glo MT Cell Viability Assay in HepG2 cells - 40 hour (AID 1224870); further: nearly all actives have a fitted effect of over 50% in size
# Procedure, shortened: (§3)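 HepG2 cells (600/well) mixed with RealTime-Glo MT reagent, settled 5 h at 37 C/5% CO2 before compound addition. Nonlytic NanoLuc luminescence from viable-cell prosubstrate reduction read repeatedly during 40 h treatment at 37 C.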
# [8] = A CellTox Green Cytotoxicity Assay to monitor cytotoxicity in HEK293 cells - 40 hour (AID 1224871); further: nearly all actives have a fitted effect of over 45% in size
# Procedure, shortened: as §2
# [9] = qHTS RealTime-Glo MT Cell Viability Assay in HEK293 cells - 16 hour (AID 1224872)
# Procedure, shortened: as §1
# [10] = qHTS RealTime-Glo MT Cell Viability Assay in HepG2 cells - 8 hour (AID 1224873); further: nearly all actives have a fitted effect of over 55% in size
# Procedure, shortened: as §3
# [11] = qHTS RealTime-Glo MT Cell Viability Assay in HEK293 cells - 40 hour (AID 1224874); conditions: RealTime-Glo luminescence; max response: hits give low values; further: nearly all actives have a fitted effect of over 50% in size; further: potency means the concentration at half of the fitted maximal effect
# Procedure, shortened: (§4)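 Real-time viability in HEK293: signal arises when living cells convert a prosubstrate for NanoLuc in the medium, so luminescence tracks viable cell number. Compound (23 nL, DMSO) added 5 h post-seeding; kinetic reads at 0–40 h, 37 C.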
# [12] = A CellTox Green Cytotoxicity Assay to monitor cytotoxicity in HEK293 cells - 24 hour (AID 1224875); further: nearly all actives have a fitted effect of over 45% in size
# Procedure, shortened: as §2
# [13] = A CellTox Green Cytotoxicity Assay to monitor cytotoxicity in HepG2 cells - 16 hour (AID 1224876); further: nearly all actives have a fitted effect of over 45% in size; further: potency means the concentration at half of the fitted maximal effect
# Procedure, shortened: (§5)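 Cells and non-lytic dye reagent are dispensed together (600 HepG2 cells/well) and incubated 5 h before DMSO compound transfer. Kinetic fluorescence is then recorded in the same wells during 40 h at 37 C.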
# [14] = qHTS RealTime-Glo MT Cell Viability Assay in HepG2 cells - 32 hour (AID 1224877); further: nearly all actives have a fitted effect of over 55% in size
# Procedure, shortened: (§6)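 HepG2 cells were seeded at 600 cells/well together with NanoLuc luciferase and a cell-permeant prosubstrate, preincubated 5 h at 37 C/5% CO2, then pin-dosed with compounds in DMSO. Nonlytic luminescence from viable cells was read at each time point.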
# [15] = A CellTox Green Cytotoxicity Assay to monitor cytotoxicity in HepG2 cells - 24 hour (AID 1224878); further: nearly all actives have a fitted effect of over 45% in size; further: potency means the concentration at half of the fitted maximal effect
# Procedure, shortened: as §5
# [16] = A CellTox Green Cytotoxicity Assay to monitor cytotoxicity in HepG2 cells - 40 hour (AID 1224879); further: nearly all actives have a fitted effect of over 40% in size; further: potency means the concentration at half of the fitted maximal effect
# Procedure, shortened: as §5
# [17] = qHTS RealTime-Glo MT Cell Viability Assay in HEK293 cells - 0 hour (AID 1224880)
# Procedure, shortened: as §4
# [18] = A CellTox Green Cytotoxicity Assay to monitor cytotoxicity in HEK293 cells - 32 hour (AID 1224881); further: nearly all actives have a fitted effect of over 40% in size
# Procedure, shortened: as §2
# [19] = qHTS RealTime-Glo MT Cell Viability Assay in HepG2 cells - 24 hour (AID 1224867); further: nearly all actives have a fitted effect of over 50% in size
# Procedure, shortened: as §6
smiles,measurement,setting,value
C=CCOC(=O)CCC1CCCCC1,Potency,[1],inactive
same,Potency,[2],inactive
same,Potency,[3],inactive
same,"activity change, positive = activation",[4],-4.2%
same,Potency,[5],inactive
same,Potency,[6],inactive
same,Potency,[7],inactive
same,Potency,[8],inactive
same,Potency,[9],inactive
same,Potency,[10],inactive
same,max response,[11],4.81%
same,Potency,[12],inactive
same,Potency,[13],inactive
same,Potency,[14],inactive
same,Potency,[15],inactive
same,Potency,[16],inactive
same,Potency,[17],inactive
same,Potency,[18],inactive
NC(N)=NCCC[C@H](N)C(=O)O,activation (H2AX phosphorylation),[1],-0.995% [at 14 µM]
same,"activity change, negative = cytotoxicity",[2],0.155% [at 14 µM]
same,"activity, negative = inhibition",[3],11% [at 8.39 µM]
same,"activity change, positive = activation",[4],5.81% [at 8.39 µM]
same,"activity change, negative = cytotoxicity",[19],3.74% [at 6.97 µM]
same,"activity change, negative = cytotoxic",[5],5.15% [at 6.97 µM]
same,cytotoxicity,[6],-14.4% [at 6.97 µM]
same,"activity change, negative = cytotoxic",[7],2.25% [at 6.97 µM]
same,cytotoxicity increase,[8],-21.8% [at 6.97 µM]
same,"activity change, negative = cytotoxicity",[9],5.7% [at 6.97 µM]
same,"viability change, negative = cytotoxic",[10],1.03% [at 6.97 µM]
same,max response,[11],2.97%
same,activity change,[12],"-20.5% [at 6.97 µM, hits give high values]"
same,cytotoxicity increase,[13],-5.32% [at 6.97 µM]
same,"activity change, negative = cytotoxic",[14],2.81% [at 6.97 µM]
same,cytotoxicity increase,[16],-3.66% [at 6.97 µM]
same,"activity change, negative = cytotoxicity",[17],14% [at 6.97 µM]
same,cytotoxicity increase,[18],-21.7% [at 6.97 µM]
O=[N+]([O-])c1cccc(S(=O)(=O)O)c1,Potency,[1],inactive
same,Potency,[2],45.7 µM (active)
same,Potency,[3],27.7 µM (active)
same,"activity change, positive = activation",[4],-46%
same,Potency,[19],inactive
same,Potency,[5],22.2 µM (active)
same,Potency,[6],inactive
same,Potency,[7],inactive
same,Potency,[10],inactive
same,Potency,[11],17.6 µM (active)
same,Potency,[12],inactive
same,Potency,[13],inactive
same,Potency,[14],inactive
same,Potency,[15],inactive
same,Potency,[16],inactive
same,Potency,[17],inactive
COc1ccc(C)cc1[N+](=O)[O-],Potency,[1],inactive
same,Potency,[2],inactive
same,Potency,[3],inactive
same,"activity change, positive = activation",[4],4.3%
same,Potency,[19],inactive
same,Potency,[5],inactive
same,Potency,[6],inactive
same,Potency,[7],inactive
same,Potency,[8],inactive
same,Potency,[9],inactive
same,max response,[11],-4.46%
same,Potency,[12],inactive
same,Potency,[13],inactive
same,Potency,[14],inactive
same,Potency,[15],inactive
same,Potency,[16],inactive
same,Potency,[17],inactive
Cc1ccc(C(C)OC(=O)C2(C)CCC(C(=O)O)C2(C)C)cc1 (centres undefined),Potency,[1],inactive
same,Potency,[2],inactive
same,Potency,[19],inactive
same,Potency,[5],inactive
same,Potency,[6],inactive
same,Potency,[7],inactive
same,Potency,[8],inactive
same,Potency,[9],inactive
same,Potency,[10],inactive
same,max response,[11],8.96%
same,Potency,[12],inactive
same,Potency,[13],inactive
same,Potency,[15],inactive
same,Potency,[16],inactive
same,Potency,[17],inactive
same,Potency,[18],inactive
CO[C@@H]1[C@H](OC(=O)/C=C/C=C/C=C/C=C/C(=O)O)CC[C@]2(CO2)[C@H]1[C@@]1(C)O[C@@H]1CC=C(C)C,Potency,[1],inactive
same,Potency,[2],inactive
same,Potency,[3],inactive
same,"activity change, positive = activation",[4],-16%
same,Potency,[19],inactive
same,Potency,[6],inactive
same,Potency,[7],inactive
same,Potency,[8],inactive
same,Potency,[10],inactive
same,max response,[11],18.9%
same,Potency,[12],inactive
same,Potency,[13],inactive
same,Potency,[14],inactive
same,Potency,[15],inactive
same,Potency,[16],inactive
same,Potency,[18],inactive
CN(C)C(=O)NC1(c2ccccc2)CCN(CC[C@@]2(c3ccc(F)c(F)c3)CN(C(=O)c3ccccc3)CCO2)CC1,Potency,[1],inactive
same,Potency,[2],inactive
same,"activity change, positive = activation",[4],-22.6%
same,Potency,[6],inactive
same,Potency,[7],inactive
same,Potency,[8],inactive
same,Potency,[10],inactive
same,Potency,[12],inactive
same,Potency,[13],inactive
same,Potency,[14],inactive
same,Potency,[15],inactive
same,Potency,[17],inactive
same,Potency,[18],inactive
CCN(CC)CCNC(=O)c1cc(Br)c(N)cc1OC,Potency,[1],inactive
same,Potency,[2],inactive
same,Potency,[3],inactive
same,"activity change, positive = activation",[4],3.9% [at 42.5 µM]
same,Potency,[19],inactive
same,Potency,[5],inactive
same,Potency,[6],inactive
same,Potency,[7],inactive
same,Potency,[8],inactive
same,Potency,[9],inactive
same,Potency,[10],inactive
same,max response,[11],10.1%
same,Potency,[12],inactive
same,Potency,[13],inactive
same,Potency,[14],inactive
same,Potency,[15],inactive
same,Potency,[16],inactive
same,Potency,[17],inactive
same,Potency,[18],inactive
CCn1cc(C(=O)O)c(=O)c2cnc(N3CCNCC3)nc21,Potency,[1],inactive
same,Potency,[2],inactive
same,Potency,[3],inactive
same,"activity change, positive = activation",[4],2.22% [at 42.5 µM]
same,Potency,[19],inactive
same,Potency,[5],inactive
same,Potency,[6],inactive
same,Potency,[7],inactive
same,Potency,[8],inactive
same,Potency,[10],inactive
same,max response,[11],6.48%
same,Potency,[12],inactive
same,Potency,[15],inactive
same,Potency,[16],inactive
same,Potency,[17],inactive
CCCCCCCC/C=C\CCCCCCCC(=O)OCC,Potency,[1],inactive
same,Potency,[2],inactive
same,Potency,[3],inactive
same,"activity change, positive = activation",[4],-11.5%
same,Potency,[19],inactive
same,Potency,[5],inactive
same,Potency,[6],inactive
same,Potency,[7],inactive
same,Potency,[8],inactive
same,Potency,[9],inactive
same,Potency,[10],inactive
same,max response,[11],4.58%
same,Potency,[12],inactive
same,Potency,[14],inactive
same,Potency,[15],inactive
same,Potency,[16],inactive
same,Potency,[17],inactive
same,Potency,[18],inactive
CCC(=O)O[C@]1(C(=O)CCl)[C@@H](C)C[C@H]2[C@@H]3CCC4=CC(=O)C=C[C@]4(C)[C@@]3(F)[C@@H](O)C[C@@]21C,Potency,[1],inactive
same,Potency,[2],inactive
same,"activity change, positive = activation",[4],-18.7% [at 42.5 µM]
same,Potency,[6],inactive
same,Potency,[7],inactive
same,Potency,[8],inactive
same,Potency,[12],inactive
same,Potency,[13],inactive
same,Potency,[14],inactive
same,Potency,[15],inactive
same,Potency,[16],inactive
same,Potency,[17],inactive
same,Potency,[18],inactive
CC(C)(COC(=O)c1ccccc1)COC(=O)c1ccccc1,Potency,[1],inactive
same,Potency,[2],inactive
same,Potency,[19],inactive
same,Potency,[5],inactive
same,Potency,[6],inactive
same,Potency,[7],inactive
same,Potency,[8],inactive
same,Potency,[10],inactive
same,max response,[11],-28.7%
same,Potency,[12],inactive
same,Potency,[14],inactive
same,Potency,[16],inactive
same,Potency,[17],inactive
same,Potency,[18],inactive
OCc1cc(C(O)CNCCCCCCOCCCCc2ccccc2)ccc1O (centres undefined),Potency,[1],inactive
same,Potency,[2],inactive
same,Potency,[3],21.1 µM (active)
same,"activity change, positive = activation",[4],-29.9% [at 42.5 µM]
same,Potency,[5],21.3 µM (active)
same,Potency,[6],inactive
same,Potency,[11],23.9 µM (active)
same,Potency,[13],23.9 µM (active)
same,Potency,[15],23.9 µM (active)
same,Potency,[16],23.9 µM (active)
same,Potency,[17],inactive
C[C@H]1C[C@H]2[C@@H]3CCC4=CC(=O)C=C[C@]4(C)[C@@]3(Cl)[C@@H](O)C[C@]2(C)[C@@]1(O)C(=O)CO,Potency,[1],inactive
same,Potency,[2],inactive
same,Potency,[3],26.6 µM (active)
same,"activity change, positive = activation",[4],-28.8% [at 42.5 µM]
same,Potency,[19],inactive
same,Potency,[5],inactive
same,Potency,[6],inactive
same,Potency,[7],inactive
same,max response,[11],-22.6%
same,Potency,[12],inactive
same,Potency,[13],inactive
same,Potency,[15],inactive
same,Potency,[16],inactive
same,Potency,[17],inactive
same,Potency,[18],inactive
